In ChEMBL document CHEMBL2218924, “A broad activity screen in support of a chemogenomic map for kinase signalling research and drug discovery” (Biochem J, 2013) one finds residual activity data, which are given here for 13 molecules.

In assay [1] the target is Serine/threonine-protein kinase MRCK beta (Homo sapiens) (UniProt Q9Y5S2). As to conditions: at 1 µM.
Assay [2] shares this target. As to conditions: at 10 µM.
Assay [3] deals with Ribosomal protein S6 kinase alpha-5 (Homo sapiens) (UniProt O75582). As to conditions: at 1 µM.
The target is the same in assay [4]. The settings on record: at 10 µM.
The target of assay [5] is SRSF protein kinase 3 (Homo sapiens) (UniProt Q9UPE1). The settings on record: at 10 µM.
Assay [6] addresses T1, Serine/threonine-protein kinase 4 (Homo sapiens) (UniProt Q13043).
T1 sequence (whole entry): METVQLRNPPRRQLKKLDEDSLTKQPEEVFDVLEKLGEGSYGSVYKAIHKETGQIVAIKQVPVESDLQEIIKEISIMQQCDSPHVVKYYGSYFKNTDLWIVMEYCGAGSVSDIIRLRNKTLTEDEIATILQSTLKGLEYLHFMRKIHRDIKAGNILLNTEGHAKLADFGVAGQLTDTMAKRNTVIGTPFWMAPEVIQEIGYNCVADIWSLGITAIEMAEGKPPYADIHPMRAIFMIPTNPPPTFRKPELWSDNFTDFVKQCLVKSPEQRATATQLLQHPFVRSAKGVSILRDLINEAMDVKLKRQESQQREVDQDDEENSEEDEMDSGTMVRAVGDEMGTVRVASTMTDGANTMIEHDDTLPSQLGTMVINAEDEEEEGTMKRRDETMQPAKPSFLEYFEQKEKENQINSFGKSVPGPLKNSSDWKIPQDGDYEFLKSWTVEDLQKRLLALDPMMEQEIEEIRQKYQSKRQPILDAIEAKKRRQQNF
As to conditions: at 1 µM.

Assay [7] concerns the target T1, Serine/threonine-protein kinase 4 (Homo sapiens). The settings on record: at 10 µM.
Assay [8] concerns the target Serine/threonine-protein kinase 24 (Homo sapiens) (UniProt Q9Y6E0). The settings on record: at 1 µM.
The target is the same in assay [9]. The settings on record: at 10 µM.
The target of assay [10] is T2, Tyrosine-protein kinase Mer (Homo sapiens) (UniProt Q12866).
T2 sequence (whole entry): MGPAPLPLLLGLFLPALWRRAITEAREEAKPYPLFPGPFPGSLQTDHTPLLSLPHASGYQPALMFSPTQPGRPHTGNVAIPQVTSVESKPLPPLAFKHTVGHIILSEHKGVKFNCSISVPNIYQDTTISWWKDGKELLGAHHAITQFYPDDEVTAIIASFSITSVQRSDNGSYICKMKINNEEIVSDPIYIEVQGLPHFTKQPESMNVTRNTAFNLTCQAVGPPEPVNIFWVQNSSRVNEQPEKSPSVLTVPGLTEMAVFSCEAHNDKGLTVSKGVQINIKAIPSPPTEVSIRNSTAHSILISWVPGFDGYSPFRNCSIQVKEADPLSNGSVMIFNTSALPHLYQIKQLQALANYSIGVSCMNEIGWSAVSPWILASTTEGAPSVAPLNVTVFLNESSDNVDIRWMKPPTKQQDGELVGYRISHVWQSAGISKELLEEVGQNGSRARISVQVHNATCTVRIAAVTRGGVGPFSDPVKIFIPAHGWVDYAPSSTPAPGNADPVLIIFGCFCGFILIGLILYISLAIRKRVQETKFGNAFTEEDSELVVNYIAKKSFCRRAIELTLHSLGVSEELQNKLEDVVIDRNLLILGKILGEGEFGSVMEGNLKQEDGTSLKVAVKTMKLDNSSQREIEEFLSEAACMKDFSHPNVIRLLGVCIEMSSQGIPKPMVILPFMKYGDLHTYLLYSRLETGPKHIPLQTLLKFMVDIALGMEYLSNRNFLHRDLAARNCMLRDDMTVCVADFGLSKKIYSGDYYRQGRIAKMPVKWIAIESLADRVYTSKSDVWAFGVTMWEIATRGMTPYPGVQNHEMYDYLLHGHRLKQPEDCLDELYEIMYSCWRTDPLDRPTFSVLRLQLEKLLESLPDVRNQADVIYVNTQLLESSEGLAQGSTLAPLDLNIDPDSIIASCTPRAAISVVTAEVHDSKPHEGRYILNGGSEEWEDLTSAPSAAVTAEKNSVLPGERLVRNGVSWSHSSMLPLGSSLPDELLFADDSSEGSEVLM
The settings on record: at 10 µM.

Assay [11] deals with Hepatocyte growth factor receptor (Homo sapiens) (UniProt P08581). As to conditions: at 1 µM.
Assay [12] shares this target. The settings on record: at 10 µM.
In assay [13] the target is Ribosomal protein S6 kinase alpha-4 (Homo sapiens) (UniProt O75676). As to conditions: at 1 µM.
The target is the same in assay [14]. As to conditions: at 10 µM.
The target of assay [15] is SRSF protein kinase 3 (Homo sapiens) (UniProt Q9UPE1). As to conditions: at 1 µM.
Assay [16] addresses T3, Serine/threonine-protein kinase 3 (Homo sapiens) (UniProt Q13188).
T3 sequence (whole entry): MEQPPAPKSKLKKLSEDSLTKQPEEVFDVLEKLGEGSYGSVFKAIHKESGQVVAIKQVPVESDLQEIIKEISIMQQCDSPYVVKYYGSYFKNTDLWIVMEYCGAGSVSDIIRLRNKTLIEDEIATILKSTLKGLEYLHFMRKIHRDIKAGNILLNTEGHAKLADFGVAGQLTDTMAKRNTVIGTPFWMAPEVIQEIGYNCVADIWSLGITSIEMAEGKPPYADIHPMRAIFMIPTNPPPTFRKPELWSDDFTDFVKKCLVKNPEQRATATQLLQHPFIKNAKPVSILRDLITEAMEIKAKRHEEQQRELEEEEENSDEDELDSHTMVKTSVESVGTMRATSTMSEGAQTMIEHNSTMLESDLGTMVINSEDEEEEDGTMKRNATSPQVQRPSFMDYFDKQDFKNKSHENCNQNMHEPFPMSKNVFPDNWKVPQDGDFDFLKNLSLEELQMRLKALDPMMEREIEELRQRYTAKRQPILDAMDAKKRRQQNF
The settings on record: at 1 µM.

Assay [17] concerns the target T3, Serine/threonine-protein kinase 3 (Homo sapiens). As to conditions: at 10 µM.
For assay [18], the target named is T2, Tyrosine-protein kinase Mer (Homo sapiens). The settings on record: at 1 µM.
Assay [19] concerns the target MAP kinase-interacting serine/threonine-protein kinase 2 (Homo sapiens) (UniProt Q9HBH9). The settings on record: at 1 µM.
For assay [20] the target is unchanged. The settings on record: at 10 µM.

Sequence of Serine/threonine-protein kinase 24 (Homo sapiens) (Q9Y6E0 whole entry, looked up): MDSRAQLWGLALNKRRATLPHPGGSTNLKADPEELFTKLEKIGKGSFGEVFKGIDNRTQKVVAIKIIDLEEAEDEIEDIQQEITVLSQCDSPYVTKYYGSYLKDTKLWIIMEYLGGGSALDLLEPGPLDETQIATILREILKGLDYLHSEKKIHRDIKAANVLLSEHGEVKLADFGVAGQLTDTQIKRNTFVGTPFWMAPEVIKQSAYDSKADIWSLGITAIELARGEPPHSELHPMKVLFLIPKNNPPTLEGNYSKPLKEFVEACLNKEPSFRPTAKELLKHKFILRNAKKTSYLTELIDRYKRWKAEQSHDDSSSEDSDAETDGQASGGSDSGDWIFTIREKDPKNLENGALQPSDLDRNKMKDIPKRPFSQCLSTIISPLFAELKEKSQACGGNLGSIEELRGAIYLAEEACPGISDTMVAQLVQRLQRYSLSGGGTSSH
Sequence of MAP kinase-interacting serine/threonine-protein kinase 2 (Homo sapiens) (Q9HBH9 whole entry, looked up): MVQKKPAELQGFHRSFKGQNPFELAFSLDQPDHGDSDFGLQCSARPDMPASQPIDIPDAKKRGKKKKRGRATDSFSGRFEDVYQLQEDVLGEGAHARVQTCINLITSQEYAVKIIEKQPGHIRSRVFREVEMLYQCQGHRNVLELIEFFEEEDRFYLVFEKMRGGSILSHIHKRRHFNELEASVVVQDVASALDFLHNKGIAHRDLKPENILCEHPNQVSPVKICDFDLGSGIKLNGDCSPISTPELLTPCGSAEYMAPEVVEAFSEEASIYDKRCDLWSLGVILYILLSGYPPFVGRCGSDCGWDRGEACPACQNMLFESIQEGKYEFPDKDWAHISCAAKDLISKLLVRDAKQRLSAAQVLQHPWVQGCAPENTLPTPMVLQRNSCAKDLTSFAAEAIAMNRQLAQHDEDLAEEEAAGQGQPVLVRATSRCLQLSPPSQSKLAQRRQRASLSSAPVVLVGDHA
Sequence of Ribosomal protein S6 kinase alpha-4 (Homo sapiens) (O75676 whole entry, looked up): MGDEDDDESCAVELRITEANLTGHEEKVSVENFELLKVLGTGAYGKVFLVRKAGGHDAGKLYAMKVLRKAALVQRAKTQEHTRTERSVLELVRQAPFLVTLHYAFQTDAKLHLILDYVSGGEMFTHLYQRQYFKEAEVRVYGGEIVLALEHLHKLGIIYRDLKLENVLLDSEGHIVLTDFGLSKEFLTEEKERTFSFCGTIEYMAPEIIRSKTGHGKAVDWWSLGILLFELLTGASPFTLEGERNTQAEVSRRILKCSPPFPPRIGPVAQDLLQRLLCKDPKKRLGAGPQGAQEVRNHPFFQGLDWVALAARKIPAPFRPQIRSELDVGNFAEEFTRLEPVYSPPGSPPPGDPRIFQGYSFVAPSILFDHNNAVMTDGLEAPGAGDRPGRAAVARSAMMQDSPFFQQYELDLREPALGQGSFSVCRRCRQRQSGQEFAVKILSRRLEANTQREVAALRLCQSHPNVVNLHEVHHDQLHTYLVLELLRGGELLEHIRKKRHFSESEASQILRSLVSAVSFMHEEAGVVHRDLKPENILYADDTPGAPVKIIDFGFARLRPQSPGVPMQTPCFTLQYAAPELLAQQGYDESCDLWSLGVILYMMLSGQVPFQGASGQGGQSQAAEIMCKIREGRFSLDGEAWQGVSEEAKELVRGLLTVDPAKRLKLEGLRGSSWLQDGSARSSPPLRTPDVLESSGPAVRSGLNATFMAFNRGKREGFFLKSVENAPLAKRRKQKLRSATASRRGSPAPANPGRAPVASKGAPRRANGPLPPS
Sequence of Ribosomal protein S6 kinase alpha-5 (Homo sapiens) (O75582 whole entry, looked up): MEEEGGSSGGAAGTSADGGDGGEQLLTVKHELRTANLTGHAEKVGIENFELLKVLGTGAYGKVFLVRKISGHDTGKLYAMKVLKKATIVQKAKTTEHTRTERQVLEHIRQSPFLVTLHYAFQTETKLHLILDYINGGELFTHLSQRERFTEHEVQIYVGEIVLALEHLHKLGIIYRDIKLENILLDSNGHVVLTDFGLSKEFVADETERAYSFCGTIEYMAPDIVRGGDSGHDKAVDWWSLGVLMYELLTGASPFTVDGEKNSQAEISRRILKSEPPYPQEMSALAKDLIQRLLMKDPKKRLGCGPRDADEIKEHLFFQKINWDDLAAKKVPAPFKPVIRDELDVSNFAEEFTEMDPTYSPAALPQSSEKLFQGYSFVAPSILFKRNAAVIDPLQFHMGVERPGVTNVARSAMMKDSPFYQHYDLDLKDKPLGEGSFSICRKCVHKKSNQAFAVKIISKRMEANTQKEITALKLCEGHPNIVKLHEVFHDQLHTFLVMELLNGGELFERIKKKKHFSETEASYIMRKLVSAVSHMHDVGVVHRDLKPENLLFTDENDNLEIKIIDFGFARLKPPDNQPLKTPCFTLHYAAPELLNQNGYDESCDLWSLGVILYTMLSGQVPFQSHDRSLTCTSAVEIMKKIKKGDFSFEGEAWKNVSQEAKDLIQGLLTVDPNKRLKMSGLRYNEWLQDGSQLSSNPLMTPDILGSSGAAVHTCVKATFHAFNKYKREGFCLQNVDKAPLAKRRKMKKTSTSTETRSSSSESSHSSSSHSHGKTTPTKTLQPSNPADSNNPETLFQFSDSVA
Sequence of Serine/threonine-protein kinase MRCK beta (Homo sapiens) (Q9Y5S2 whole entry): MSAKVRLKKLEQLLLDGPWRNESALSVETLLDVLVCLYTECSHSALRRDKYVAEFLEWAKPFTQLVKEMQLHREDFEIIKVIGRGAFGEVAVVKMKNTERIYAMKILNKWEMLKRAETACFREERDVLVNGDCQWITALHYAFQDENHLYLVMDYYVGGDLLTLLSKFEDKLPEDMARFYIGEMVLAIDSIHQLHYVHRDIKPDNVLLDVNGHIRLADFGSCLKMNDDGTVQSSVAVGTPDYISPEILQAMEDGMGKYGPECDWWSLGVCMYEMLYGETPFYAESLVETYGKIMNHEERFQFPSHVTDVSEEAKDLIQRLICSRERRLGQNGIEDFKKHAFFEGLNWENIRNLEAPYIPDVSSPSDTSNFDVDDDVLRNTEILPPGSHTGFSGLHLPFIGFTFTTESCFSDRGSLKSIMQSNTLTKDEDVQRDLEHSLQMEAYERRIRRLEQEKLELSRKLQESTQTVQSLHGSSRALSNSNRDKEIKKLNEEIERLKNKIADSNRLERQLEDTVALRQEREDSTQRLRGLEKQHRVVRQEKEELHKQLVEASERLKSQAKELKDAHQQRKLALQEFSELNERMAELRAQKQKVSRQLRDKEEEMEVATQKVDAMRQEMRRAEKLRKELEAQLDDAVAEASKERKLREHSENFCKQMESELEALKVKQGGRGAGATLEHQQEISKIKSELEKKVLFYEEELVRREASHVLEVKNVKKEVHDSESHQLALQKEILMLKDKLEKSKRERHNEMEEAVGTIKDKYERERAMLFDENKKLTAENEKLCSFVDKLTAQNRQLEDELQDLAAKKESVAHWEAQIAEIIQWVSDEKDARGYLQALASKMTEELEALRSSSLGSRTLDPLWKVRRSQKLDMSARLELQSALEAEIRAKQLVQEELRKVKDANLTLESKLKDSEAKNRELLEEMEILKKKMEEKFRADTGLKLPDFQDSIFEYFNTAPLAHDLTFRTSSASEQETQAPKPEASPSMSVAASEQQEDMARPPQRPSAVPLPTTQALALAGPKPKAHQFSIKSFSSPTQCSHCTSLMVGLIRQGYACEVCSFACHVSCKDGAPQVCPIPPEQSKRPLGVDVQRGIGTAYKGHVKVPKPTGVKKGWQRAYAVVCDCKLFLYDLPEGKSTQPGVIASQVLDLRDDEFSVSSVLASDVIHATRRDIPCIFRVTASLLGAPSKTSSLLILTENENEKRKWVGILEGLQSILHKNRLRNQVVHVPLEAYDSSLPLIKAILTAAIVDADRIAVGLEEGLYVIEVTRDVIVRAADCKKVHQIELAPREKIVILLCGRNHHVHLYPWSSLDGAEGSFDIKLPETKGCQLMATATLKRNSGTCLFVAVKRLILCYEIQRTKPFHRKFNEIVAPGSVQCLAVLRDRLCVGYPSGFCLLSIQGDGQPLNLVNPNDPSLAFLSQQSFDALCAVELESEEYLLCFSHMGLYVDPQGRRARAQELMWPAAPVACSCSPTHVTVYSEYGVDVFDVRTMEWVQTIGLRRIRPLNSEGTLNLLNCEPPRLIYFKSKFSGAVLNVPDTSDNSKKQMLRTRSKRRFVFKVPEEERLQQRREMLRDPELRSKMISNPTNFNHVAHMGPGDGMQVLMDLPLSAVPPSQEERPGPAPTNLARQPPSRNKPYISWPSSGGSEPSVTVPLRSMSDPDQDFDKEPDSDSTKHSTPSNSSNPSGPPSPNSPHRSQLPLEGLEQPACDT
Sequence of SRSF protein kinase 3 (Homo sapiens) (Q9UPE1 whole entry): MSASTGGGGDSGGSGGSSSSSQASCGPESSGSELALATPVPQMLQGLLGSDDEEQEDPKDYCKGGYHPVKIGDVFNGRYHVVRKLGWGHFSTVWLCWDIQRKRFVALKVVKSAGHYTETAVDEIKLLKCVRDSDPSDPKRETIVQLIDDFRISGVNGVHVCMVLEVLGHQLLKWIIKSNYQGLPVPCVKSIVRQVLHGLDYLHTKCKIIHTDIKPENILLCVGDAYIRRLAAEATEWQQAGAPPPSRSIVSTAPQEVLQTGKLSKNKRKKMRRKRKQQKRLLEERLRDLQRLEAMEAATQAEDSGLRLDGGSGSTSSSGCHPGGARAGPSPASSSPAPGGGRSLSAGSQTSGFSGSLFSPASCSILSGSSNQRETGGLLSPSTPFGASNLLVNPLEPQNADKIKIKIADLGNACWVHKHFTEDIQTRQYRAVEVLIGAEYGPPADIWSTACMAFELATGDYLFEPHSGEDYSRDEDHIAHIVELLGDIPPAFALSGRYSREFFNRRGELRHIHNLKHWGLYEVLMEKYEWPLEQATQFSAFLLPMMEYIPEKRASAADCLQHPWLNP

For `Oc1cccc(-c2nc(N3CCOCC3)c3oc4ncccc4c3n2)c1`, the residual activity in assay [1] turned out to be 91%; in [2], 85%; in [3] it was 130%; in assay [4], 90%; in assay [5] it was 92%; in assay [6], 97%. The residual activity in assay [7] was 97%; in assay [8], 75%; in assay [9] it was 74%; in [10] it was 93%; in [11] it was 121%; in assay [12], 133%.
With `O=C1Cc2c([nH]c3ccc(Br)cc23)-c2ccccc2N1`, the residual activity turned out to be 72% in assay [1]; 52% in assay [2]; 82% in assay [13]; 63% in assay [14]; 98% in assay [15]; 87% in assay [5]. In addition, the residual activity in assay [6] was determined as 44%; in assay [7], 35%; in assay [16] it was 87%; in [17], 28%; in assay [8], 65%; in [9], 40%. The residual activity worked out at 78% in [18], 28% in [10], 90% in assay [19] and 39% in assay [20].
As for `Cn1c2ccccc2c2c3c(c4c5ccccc5n(CCC#N)c4c21)CNC3=O`, the residual activity was determined as 74% in [1]; 64% in [2]; 3% in [3]; 2% in assay [4]; 2% in assay [13]; 5% in [14]. Further, the residual activity in assay [6] is 1%; in [7], 2%; in [16] it was 2%; in [17], 2%; in assay [8], 47%; in [9], 57%. Moreover, the residual activity in [11] is 107%; in [12], 106%; in [19] it was 10%; in assay [20], 10%.
As to `CCOC(=O)c1c(C)[nH]c(/C=C2\C(=O)Nc3ccccc32)c1C`, the residual activity in [1] was found to be 91%; in assay [2] it was 83%; in assay [4], 97%; in assay [13] it was 87%; in assay [14], 91%; in assay [15], 95%. Besides, the residual activity came out at 90% in assay [5]; 85% in [16]; 72% in assay [17]; 97% in assay [8]; 88% in assay [9]; 16% in assay [18]. Besides, the residual activity in [10] amounted to 3%.
For the molecule `COc1cc2ncnc(Nc3cccc(Cl)c3)c2cc1OC`, the residual activity in assay [1] came out at 102%; in assay [2], 104%; in [3] it was 103%; in assay [4], 102%; in assay [15] it was 104%; in assay [5] it was 22%. The residual activity turned out to be 74% in assay [7]; 100% in assay [16]; 74% in assay [17]; 74% in [9]; 51% in [10]; 77% in assay [11]. Further, the residual activity is 70% in assay [12], 33% in [19] and 10% in [20].
On to `c1ccc(-c2cnc(Nc3ccc(OCCN4CCCC4)cc3)s2)cc1`, for which the residual activity is 106% in assay [1]; 109% in assay [2]; 128% in [3]; 106% in assay [4]; 108% in [15]; 78% in [5]. In addition, the residual activity in assay [16] came out at 109%; in [8], 67%; in assay [9], 80%; in [18], 81%; in assay [10], 17%; in assay [11], 78%. Moreover, the residual activity in [12] came to 44%; in [19], 21%; in assay [20] it was 7%.
In the case of `CCCC(=O)Oc1ccc2[nH]c(C(=O)c3cc4ccccc4[nH]3)cc2c1`, the residual activity in assay [1] was 92%; in assay [2], 79%; in assay [4], 103%; in [13], 94%; in assay [14], 99%; in [5] it was 88%. Further, the residual activity worked out at 94% in [6]; 103% in assay [7]; 105% in assay [16]; 71% in assay [17]; 67% in [8]; 68% in [9]. In addition, the residual activity in assay [10] was determined as 81%; in [12], 127%; in [19], 99%; in assay [20] it was 100%.
`O=C1Nc2ccc(Cl)cc2/C1=C/c1cc(Cl)c(O)c(Cl)c1`: the residual activity was 80% in assay [1]; 67% in assay [2]; 84% in assay [13]; 51% in assay [14]; 100% in assay [15]; 71% in [5]. In addition, the residual activity is 41% in [6]; 12% in assay [7]; 49% in assay [16]; 2% in assay [17]; 56% in [8]; 50% in [9]. Besides, the residual activity was found to be 92% in assay [18]; 58% in [10]; 87% in assay [11]; 79% in assay [12]; 90% in assay [19]; 61% in assay [20].
For the molecule `O=c1cc(N2CCOCC2)oc2c1ccc1ccccc12`, the residual activity in [1] was 95%; in assay [2] it was 78%; in assay [3] it was 125%; in assay [4], 103%; in assay [14], 105%; in assay [5] it was 70%. Besides, the residual activity in [6] was determined as 91%; in assay [7], 97%; in assay [8] it was 70%; in [9] it was 82%; in assay [18], 105%; in assay [10] it was 83%. The residual activity in assay [12] was 133%; in assay [19], 100%; in assay [20], 93%.
For `Nc1n[nH]c2nc3ccccc3nc12`, the residual activity in [1] was determined as 86%; in [2] it was 92%; in [4], 86%; in assay [6], 76%; in assay [7] it was 94%; in assay [16], 117%. The residual activity in assay [17] came out at 95%; in [8], 81%; in assay [9], 70%; in [18], 95%; in assay [10] it was 73%; in assay [11], 92%. In assay [12], the residual activity was found to be 100%.
Turning to `O=C(c1ccccc1)c1ccc(N2CCOCC2)cc1O`, the residual activity was determined as 91% in assay [1]; 82% in [2]; 86% in assay [4]; 88% in assay [13]; 100% in [14]; 113% in assay [15]. For the same molecule, the residual activity is 111% in assay [6]; 116% in [7]; 95% in assay [17]; 86% in [8]; 68% in [9]; 85% in [10]. Also, the results for the residual activity in [11], in assay [12] and in assay [20] were 86%, 66% and 80%, respectively.
For `O=C1NC(=O)c2c1c1c3ccccc3[nH]c1n1cncc21`, the residual activity in assay [1] is 82%; in assay [2], 79%; in [3] it was 63%; in assay [4], 48%; in assay [13], 53%; in [14], 29%. The residual activity is 82% in assay [15]; 63% in assay [5]; 40% in [6]; 21% in assay [7]; 68% in [16]; 33% in assay [17]. The residual activity in assay [8] amounted to 56%; in assay [9], 34%; in assay [18] it was 37%; in assay [10] it was 21%; in assay [11] it was 146%; in assay [12], 92%. The residual activity in assay [19] came out at 32%; in [20] it was 21%.
On to `O=C(c1cc2cc(O)ccc2[nH]1)c1cc2cc(O)ccc2[nH]1`, for which the residual activity in [1] was found to be 77%; in assay [2] it was 82%; in [13], 67%; in [14] it was 27%; in [6], 39%; in assay [7], 14%. Besides, the residual activity in assay [16] stood at 56%; in [17], 18%; in [8] it was 48%; in [9], 9%; in assay [18] it was 47%; in assay [10], 7%. Further, the residual activity in assay [11] amounted to 74%; in assay [12], 29%; in assay [19], 33%; in assay [20], 8%.
